The list is not random: actives were taken first. Their share in the collection is about 2.7%.
KKLEB tox = reduces viability of KKLEB cystic fibrosis airway cells; KKLEB CF airway cells viability, ATPlite luminescence, overnight; hits give low values; cells stimulated with P. aeruginosa culture filtrate; activity change (cytotoxicity), % at 5 µM; 360,000 compounds, 0.36% hits; AID 602141;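 active = corrected activity change at or below -50% at 5 µM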
Peg3 prom inh = reduces Peg3 promoter-driven luciferase expression in HeLa. inhibition, % at 20 µM. 360,000 compounds, 1.7% hits. HeLa PEG-Prom luciferase reporter, luminescence, overnight;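 active = inhibition of at least 50% at 20 µM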
Shn3 inh set2 = reduces Shn3 3'UTR luciferase signal in osteoblasts; inhibition, % at 12.5 µM; 360,000 compounds, 0.52% hits; AID 588674; Clone20 osteoblast Shn3 3'UTR firefly luciferase, 24 h;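 active = mean inhibition of at least 75% with every replicate also reaching 75%; inconclusive = mean inhibition at least 75% but some replicate below; inactive = mean inhibition below 75%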
TRPM1 prom inh = reduces MITF-dependent TRPM1 promoter luciferase signal | SK-MEL-5 TRPM1 promoter luciferase, 24 h | inhibition, % at 12.5 µM | 330,000 compounds, 0.83% hits | AID 488899;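 active = mean inhibition across replicates of 60% or more, whatever share of single replicates reaches that level; inconclusive = some that reach 60%, reason not given; inactive = mean inhibition across replicates below 60%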
CF NFkB inh = cystic fibrosis NF-kB activation inhibition. KKLEB NF-kB-GFP reporter, PAF-induced, GFP fluorescence overnight. inhibition, % at 5 µM. 360,000 compounds, 0.86% hits. AID 588850;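 active = at least 50% inhibition at 5 µM, scaled per plate between neutral and stimulator controls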;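 also: PAF is a Pseudomonas aeruginosa culture filtrate used as stimulus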
HIF-2a inh = blocks HIF-2a reporter activity | inhibition, % at 18.8 µM | 786-0 RCC cells HIF-2a reporter, luciferase luminescence, overnight | AID 624352 | 360,000 compounds, 0.72% hits;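 active = inhibition of the luminescence signal of 40% or more relative to plate controls, in a single-dose primary screen at 18.75 µM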
Numbers stand for hits; n = inactive; u = inconclusive; x = no result given.

SMILES | KKLEB tox | Peg3 prom inh | Shn3 inh set2 | TRPM1 prom inh | CF NFkB inh | HIF-2a inh
COc1ccc(-c2csc3ncnc(Nc4ccc(O)cc4)c23)cc1 | n | n | n | n | n | n
CSc1ccc(COC(=O)c2cc([N+](=O)[O-])ccc2N2CCOCC2)cc1 | n | n | n | 67 | n | n
Cc1c(C(=O)Nc2ccc(S(=O)(=O)N(C)C3CCN(C)CC3)cc2)oc2ccccc12 | n | 89 | n | n | n | n
C/C(=N\NC(=O)COc1ccccc1-c1ccccc1)c1ccc(O)cc1O | n | n | 92 | n | n | n
CCN(CC)C(=O)C1=C(C)N(CCCOC)C(=O)C(CC(=O)NCCCCc2ccccc2)C1 (stereo unspecified) | n | n | n | x | n | n
CC1=C(C(=O)N(C(C)C)C(C)C)CC(CC(=O)NC(c2ccccc2)c2ccccc2)C(=O)N1CCC1=CCCCC1 (stereo unspecified) | n | n | n | x | n | n
CC1(C)C[C@H](O)[C@]2(CO)[C@H](O)C[C@]3(C)C(=CCC4[C@@]5(C)CC[C@H](O)C(C)(C)C5CC[C@]43C)[C@@H]2C1 (stereo partly specified) | -65 | 95 | n | n | 69 | n
COc1ccc(NC(=O)CSc2ncnc3c2sc2ccccc23)c(OC)c1 | -55 | n | n | n | 53 | n
COc1cc(CNc2ncnc3c2ncn3[C@H]2CN(Cc3cc(OC)c(OC)c(OC)c3)C[C@@H](CO)O2)cc(OC)c1OC | n | n | n | x | n | n
CCCCN1C(=O)C(=O)NC[C@@H]1CC1CCCCC1 | x | x | x | x | x | n
COC1=C(Nc2ccc(O)cc2)C(=O)c2ccccc2C1=O | n | n | n | 80 | n | n
CCOc1ccc(S(N)(=O)=O)cc1-c1nc2c(C(C)(C)C)nn(C)c2c(=O)[nH]1 | n | n | n | n | n | n
O=C(/C=C/c1cccc([N+](=O)[O-])c1)c1cccs1 | n | 99 | n | 80 | n | n
CN(Cc1ccccc1)c1nc(-c2ccc([N+](=O)[O-])cc2)nc2ccccc12 | n | n | n | n | n | n
CCc1nc2c(OCc3ccc(Cl)cc3)cccn2c1N(C)C(=O)c1ccc(C)cc1 | n | n | n | x | n | n
COc1ccc(O)c(/C=N/Nc2nc(Nc3ccccc3)nc(-n3nc(C)cc3C)n2)c1 | n | n | n | n | 74 | n
C#CCN(C[C@@H]1[C@@H](OC(=O)NCc2ccccc2F)[C@@H](OC(=O)NCc2ccccc2F)CN(C(=O)OC(C)C)N1C(=O)OC(C)C)S(=O)(=O)c1ccc(C)cc1 | n | n | n | x | n | n
CCOc1ccc(/C=C2\SC(=S)N(CCCC(=O)NCCCN3CCOCC3)C2=O)cc1 | n | 68 | n | n | n | 71
FC(F)(F)c1cc(-c2ccco2)nc(-n2cnc3ccccc32)n1 | n | n | n | n | n | n
CCOC(=O)Nc1ccc2c(c1)C(=NO)c1ccccc1-2 | n | n | 92 | n | n | n
Cc1cc[n+](CC[n+]2ccc(C)cc2)cc1 | n | n | n | n | n | n
COc1ccc(S(=O)(=O)Nc2cccc3ccc(O)cc23)cc1 | n | n | n | n | n | n
O=C(c1[nH]c(C(F)(F)F)nc1-c1ccccc1)N1CCN(c2ccccc2)CC1 | n | n | n | x | n | n
COc1ccc(NS(=O)(=O)c2cccc(C(=O)N3CCCC3)c2)cc1 | n | 58 | n | n | n | n
O=C1c2ccccc2C(c2nnnn2-c2ccc3c(c2)OCCO3)N1CCCn1ccnc1 (stereo unspecified) | x | x | x | x | x | n
SMILES | KKLEB tox | Peg3 prom inh | Shn3 inh set2 | TRPM1 prom inh | CF NFkB inh | HIF-2a inh
COc1cc(NC(=O)c2ccc(-c3cnn(C)c3)c3ccoc23)cc(OC)c1OC | n | n | n | x | n | n
CC1(C(=O)NS(=O)(=O)C2CC2)CCCN(C(=O)c2ccc(F)cc2Cl)C1 (stereo unspecified) | n | n | n | x | n | n
CCCCN(C(C)=O)c1ccc2c(c1)C1CC2CCN1C(=O)OCc1ccccc1 (stereo unspecified) | n | n | 90 | n | n | n
Cc1cccc(C)c1NC(=O)C(c1ccc(C#N)cc1)n1c(=O)c(-c2ccccc2)nc2ccccc21 (stereo unspecified) | x | x | x | x | x | n
COc1ccc(Cc2c(-c3cccc(Cl)c3)nc3ccc(Cl)cn23)c(C)c1 | n | n | n | x | n | n
Cc1cc(C(=O)c2ccc(C(C)(C)C)cc2)c(NC(=O)CCl)s1 | n | 103 | n | n | n | n
Cc1ccc2c(c1)c1c3n2CCN(CC(O)CNC(C)C)C3CCC1 (stereo unspecified) | n | 72 | n | n | n | n
CCN(CC)CCn1nc2c3c(cccc3c1=O)-c1ccccc1-2 | n | 106 | n | 70 | n | n
COc1cccc(-c2nnc(SC(C(=O)c3c[nH]c4ccccc34)c3ccccc3)n2C)c1 (stereo unspecified) | n | 53 | n | n | n | n
Cc1ccc(-c2nc3ccc(C)cn3c2CC2CCCCC2)cc1 | x | x | x | x | x | n
COCCCn1cc(CN2CC(N3CCN(CCO)CC3)CS2(=O)=O)nn1 (stereo unspecified) | x | x | x | x | x | n
Cn1nnnc1SCc1nc2scc(-c3ccc(Cl)cc3)c2c(=O)[nH]1 | n | n | n | n | n | n
Oc1ccccc1-c1nnc(SCCN2CCOCC2)n1Cc1ccccc1 | n | 53 | n | n | n | n
c1ccc(CN2CCC(Nc3nc(-c4ccccc4)nc4ccccc34)CC2)cc1 | n | 75.0 | n | n | n | n
C[C@@H]1CCCCO[C@H](CN(C)C(=O)Nc2ccc3c(c2)OCO3)[C@H](C)CN([C@@H](C)CO)C(=O)c2cc(NS(=O)(=O)c3ccc(Cl)cc3)ccc2O1 | n | n | n | x | n | n
Cc1ccc(S(=O)(=O)/N=C2\C=C(NS(=O)(=O)c3ccccc3)C(=O)c3ccccc32)cc1 | n | n | n | n | 73 | n
Cc1ccsc1CNC(=O)C1(C)CCN1C(C)C (stereo unspecified) | n | n | n | x | n | n
CN1CCN(CC(O)COc2ccc(C34CC5CC(CC(C5)C3)C4)cc2)CC1 (stereo unspecified) | n | 105 | n | n | n | n
CCN(CC)c1ccc(/C=C(\C#N)c2ccccn2)cc1 | -50 | n | n | n | n | n
Cc1ccc(Cl)cc1N1CCN(C(=O)c2cc3c(=O)[nH]c4ccccc4c3n2C)CC1 | n | 56 | n | 64 | n | n
O=C(CC[C@H]1O[C@@H](n2ccc(=O)[nH]c2=O)[C@H](O)[C@@H]1O)N[C@@H](Cc1ccccc1)C(=O)NCC1CCCCC1 | n | n | n | x | n | n
Cc1ccc(-n2ncc3c(N4CCN(c5ccccc5)CC4)ncnc32)c(C)c1 | n | 97 | n | n | n | n
CCN1CCN(Cc2ccc(NC(=O)c3ccc(C)c(NC(=O)c4nccn4C)c3)cc2C(F)(F)F)CC1 | n | n | n | n | n | n
c1ccc(-c2cc3ccccc3[nH]2)cc1 | -94 | n | n | n | n | n
CC(=O)NC(c1ccc(F)c(F)c1)c1nc(-c2cccc(C(C)C)c2)cs1 (stereo unspecified) | n | n | n | x | n | n
